# Results reported in PubChem BioAssay AID1445 (SRMLSC, 2008).
# Out of some 220,000 compounds screened, about 910 (0.41%) were called active.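 How the source made its calls: active means primary inhibition above the hit cutoff, then over 50% inhibition at one or more dose response concentrations (cut at about 23% in these data, passing the limit was not always enough); inconclusive means conflicting primary data, or primary hits not chosen for dose response; inactive means low primary inhibition, or under 50% at every dose.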 The list comes from a sample in which actives are over-represented; it also holds similar structures and randomly drawn compounds. Entries with a potency or affinity are not part of this list. Where a SMILES comes first, the peptide text is derived from it. The star is where a group is joined. Boc = CC(C)(C)OC(=O)*
# Molecular target: Aminopeptidase N (Plasmodium falciparum (isolate 3D7)) (UniProt O96935)
# Sequence (O96935 whole entry, looked up): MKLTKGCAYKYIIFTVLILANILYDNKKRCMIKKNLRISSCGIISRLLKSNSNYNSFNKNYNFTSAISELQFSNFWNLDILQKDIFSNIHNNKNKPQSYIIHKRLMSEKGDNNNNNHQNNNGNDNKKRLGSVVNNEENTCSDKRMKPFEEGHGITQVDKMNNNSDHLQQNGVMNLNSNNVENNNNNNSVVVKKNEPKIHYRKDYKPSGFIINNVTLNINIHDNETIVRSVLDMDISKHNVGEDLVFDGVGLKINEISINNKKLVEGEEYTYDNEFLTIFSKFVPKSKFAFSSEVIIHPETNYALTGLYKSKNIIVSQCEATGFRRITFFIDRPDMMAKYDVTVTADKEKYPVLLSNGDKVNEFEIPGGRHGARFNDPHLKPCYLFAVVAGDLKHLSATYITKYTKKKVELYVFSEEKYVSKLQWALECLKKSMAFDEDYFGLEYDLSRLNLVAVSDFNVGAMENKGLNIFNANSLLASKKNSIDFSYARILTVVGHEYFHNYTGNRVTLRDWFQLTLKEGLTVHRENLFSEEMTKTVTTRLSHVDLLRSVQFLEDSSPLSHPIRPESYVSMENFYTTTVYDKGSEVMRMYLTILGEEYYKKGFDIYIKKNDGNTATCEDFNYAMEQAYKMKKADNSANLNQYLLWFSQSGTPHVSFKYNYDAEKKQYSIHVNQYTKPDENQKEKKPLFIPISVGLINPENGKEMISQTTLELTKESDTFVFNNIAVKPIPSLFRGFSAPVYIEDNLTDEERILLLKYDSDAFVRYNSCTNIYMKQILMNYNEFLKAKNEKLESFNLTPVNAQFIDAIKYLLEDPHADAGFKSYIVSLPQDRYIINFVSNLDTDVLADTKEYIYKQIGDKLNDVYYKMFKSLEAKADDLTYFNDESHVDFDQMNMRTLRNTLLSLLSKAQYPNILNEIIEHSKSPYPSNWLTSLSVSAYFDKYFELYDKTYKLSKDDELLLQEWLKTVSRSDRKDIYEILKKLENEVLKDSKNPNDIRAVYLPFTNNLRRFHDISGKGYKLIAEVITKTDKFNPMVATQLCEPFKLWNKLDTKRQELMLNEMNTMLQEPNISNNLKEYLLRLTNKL
# Assay: P. falciparum M1AAP inhibitors, biochemical, fluorogenic H-Leu-NHMec substrate, 1536-well (AID 1445);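 further: plate controls were DMSO full reaction for no effect and no enzyme background for full effect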
# Settings: recombinant M1AAP, H-Leu-NHMec fluorogenic kinetic assay; at 30 µM, hits give high values unless noted
row,SMILES,inhibition
1,COC(=O)Cc1c(C)c2ccc(OCC(C)=O)c(C)c2oc1=O,14.3% (inactive)
2,CCOCCCNc1nc2c(C)cccn2c(=O)c1/C=C1\SC(=S)N(C(C)CC)C1=O (stereo not given),3.39% (inactive)
3,Cc1ccc2c(c1)-c1c(cnn1CC(=O)O)CO2,0.53% (inactive)
4,CC(C)C1NC2(C(=O)c3ccccc3C2=O)C2C(=O)N(c3ccc(F)cc3)C(=O)C12 (stereo not given),0.46% (inactive)
5,O=C(COC(=O)c1cccc(C(=O)OCC(=O)NCc2ccc(F)cc2)n1)NCc1ccc(F)cc1,5.21% (inactive)
6,COCCCNCCOCCOc1c(OC)cccc1OC,-5.39% (inactive)
7,COC(=O)C(Cc1ccccc1)NC(=O)C(CC(C)C)NC(=O)OC(C)(C)C (stereo not drawn) (Boc-Leu-Phe-OMe; configuration not given here),-2.73% (inactive)
8,Cc1c(N=Cc2ccncc2)c(=O)n(-c2ccccc2)n1C,1.24% (inactive)
9,O=c1cc(-c2ccccc2Cl)oc2c(NS(=O)(=O)c3ccccc3C(F)(F)F)ccc(O)c12,10.4% (inactive)
10,CN1CCN(C(=O)CCNC(=O)Cn2ccc3ccccc3c2=O)CC1,2.23% (inactive)
11,O=[N+]([O-])c1cccc(S(=O)(=O)Nc2nc3ccccc3nc2Nc2cccc(S(=O)(=O)N3CCCCC3)c2)c1,9.64% (inactive)
12,CC1CCCCC1NC(=O)C(=O)NCC1CCCO1 (stereo not given),0.74% (inactive)
13,O=C1c2oc3ccccc3c(=O)c2C(c2cccc(O)c2)N1CCCN1CCOCC1 (stereo not given),26.8% (active)
14,O=[N+]([O-])c1ccc2c(c1)oc1ccccc12,-3.55% (inactive)
15,Cn1c(SCc2nc(-c3ccccc3)no2)nnc1-c1cccs1,-3.32% (inactive)
16,CCN(CC)C(=O)CSc1nc(O)c(Cc2ccccc2)c(=O)n1-c1ccc(C)cc1,4.4% (inactive)
17,COc1ccc(/C=C2/C(=N)N3C(=NC2=O)Sc2cc(S(C)(=O)=O)ccc23)cc1OC,4.37% (inactive)
18,COc1cc(/C=C/C(=O)O)cc(S(=O)(=O)NCc2ccco2)c1OC,4.28% (inactive)
19,O=C1/C(=C/c2cccs2)SC(=S)N1c1ccccc1,5.36% (inactive)
20,C/C(=N/NC(=O)CCc1c(C)n[nH]c1C)c1cccc([N+](=O)[O-])c1,0.36% (inactive)

row,SMILES,inhibition
1,COc1ccccc1CNC(=O)CN1CCC(NC(=O)c2ccccc2F)CC1,8.21% (inactive)
2,C=CCc1cccc(/C=N/NC(=O)c2ccccc2Br)c1O,-2.15% (inactive)
3,COc1ccc(NC(=O)Nc2cccnc2)c(OC)c1,2.93% (inactive)
4,Cc1cnc(C(=O)Nc2nc(-c3ccccc3)cs2)cn1,7.19% (inactive)
5,O=C(CNC(=O)c1ccc(F)cc1)N/N=C/c1cc(Br)ccc1OCc1ccccc1,0.24% (inactive)
6,Cn1c(Cc2ccccc2)nnc1SCC(=O)NC1CCCCC1,-1.27% (inactive)
7,COc1ccc(-c2[nH]ncc2/C=C(/C#N)C(=O)NC2CCCCC2)cc1,7.83% (inactive)
8,CCN1CCN(CCCNC(=O)c2cn(CCOC)c(=O)c3c2c2ccccc2n3C)CC1,17.7% (inactive)
9,CCN(CC)S(=O)(=O)c1ccc2c(c1)nc(CCC(=O)OCC(=O)Nc1cc(Cl)cc(Cl)c1)n2C,0.35% (inactive)
10,CC(=O)c1cccc(NC(=O)C2CC(=O)N(c3cccc(C)c3C)C2)c1 (stereo not given),-2.91% (inactive)
11,O=C1CN2C(=Nc3ccc(Br)cc3C2c2ccccc2)CCN1 (stereo not given),3.13% (inactive)
12,COc1cc(/C=C2/SC(=S)N(CC(=O)Nc3nc4ccccc4s3)C2=O)cc(OC)c1OC,6.28% (inactive)
13,CC(=O)c1sc(NC(=O)CCCOc2ccc(Cl)cc2)nc1C,-3.27% (inactive)
14,CCOC(=O)c1c(C)[nH]c(C(=O)Nc2ccc(C)c(Cl)c2)c1C,-6.14% (inactive)
15,CN1C(=O)C(C(=O)NC(C)(C)C)C2c3ccccc3OC13CCCCC23 (stereo not given),24.3% (active)
16,Cc1c(C(c2ccc(O)cc2)c2c(C)n(C)n(-c3ccccc3)c2=O)c(=O)n(-c2ccccc2)n1C,-4.97% (inactive)
17,CC(C)OCCCNC(=O)c1ccc2c(=O)n(Cc3ccc4c(c3)OCO4)c(=S)[nH]c2c1,-0.14% (inactive)
18,COc1ccc(OCCC(=O)OCC(=O)Nc2cccc(Br)c2)cc1,2.82% (inactive)
19,O=C(CSc1nnc(NC2CCCCC2)s1)Nc1ccc(N2CCOCC2)cc1,0.83% (inactive)
20,O=C1OC(/C(=C\Nc2ccccc2)[N+](=O)[O-])c2ccccc21 (stereo not given),7.21% (inactive)

row,SMILES,inhibition
1,CC(=O)NCc1cc(-c2nn(C)c(=O)c3ccccc23)ccc1C,12.1% (inactive)
2,Cc1cc2nc3c(nc2cc1C)C(O)=C3O,20.8% (inactive)
3,CC(Sc1nnc2ccccn12)C(=O)N1CCc2ccccc2C1 (stereo not given),2.85% (inactive)
4,CCOCCCNC(=O)CN(c1cc([N+](=O)[O-])ccc1OC)S(C)(=O)=O,2.57% (inactive)
5,Cc1ccccc1Cn1c(Cc2ccccc2)nc2ccccc21,-1.18% (inactive)
6,CSc1ccc(-c2nnn(CC(=O)NCc3ccccc3)n2)cc1,-1.85% (inactive)
7,Nc1nc(SCC(=O)Nc2cc(-c3ccccc3)nn2-c2ccccc2)n[nH]1,26.4% (active)
8,COc1cc(/C=C2/SC(=S)N(c3c(C)n(C)n(-c4ccccc4)c3=O)C2=O)ccc1O,11.3% (inactive)
9,Cn1nc(-c2ccc(Cl)cc2)cc1NC(=O)CCCC(=O)O,-1.87% (inactive)
10,CC1=NN(c2nc(-c3ccc(C)cc3)cs2)C(=O)C1N=Nc1cccc(O)c1 (stereo not given),6.79% (inactive)
11,COc1cc(/C=N/N=C2/NC(=O)C(CC(=O)O)S2)ccc1OCc1ccc(Cl)cc1 (stereo not given),21.8% (inactive)
12,CC1CCCCC1NC(=O)CSc1nnc(CNC(=O)c2ccccc2)n1C (stereo not given),-2.54% (inactive)
13,O=C(Nc1ccccc1)/C(=C/c1cccnc1)NC(=O)c1ccco1,-3.98% (inactive)
14,CCCN1C(=O)/C(=C/c2c(NCCCOC(C)C)nc3c(C)cccn3c2=O)SC1=S,-6.67% (inactive)
15,CCOc1ccccc1NC(=S)N1CCCc2ccccc21,2.13% (inactive)
16,CCOc1cc(/C=C2\N=C(SCC)SC2=O)cc([N+](=O)[O-])c1OC(C)=O,60.6% (active)
17,O=C(Nc1ccc(OCC(F)(F)C(F)F)cc1)c1ccncc1,3.56% (inactive)
18,CC(=NCc1ccncc1)C1=C(O)c2ccccc2C1=O,23.6% (active)
19,CCCOc1ccc(C2c3c(oc4ccccc4c3=O)C(=O)N2CCCN2CCOCC2)cc1 (stereo not given),4.5% (inactive)
20,O=C(Nc1cccc2cccnc12)c1ccc2c(c1)OCCO2,3.45% (inactive)
